What was measured:
Conditions in all cases: concentration: 1 μM,replicates: in singlicate; n = 1
MLK1 = system: T1, MLK1
T1 construct: gene MAP3K9

MLK2 = system: MLK2
MLK3 = system: MLK3
MRCKA = system: MRCKA
MRCKB = system: T2, MRCKB
T2 construct: gene CDC42BPB

MST1R = system: MST1R
MST1 = system: T3, MST1
T3 construct: gene STK4

MST2 = system: T4, MST2
T4 construct: gene STK3

MST3 = system: T5, MST3
T5 construct: gene STK24

MST4 = system: MST4
MTOR = system: MTOR
MUSK = system: MUSK
MYLK2 = system: MYLK2
MYLK4 = system: MYLK4
MYLK = system: MYLK
MYO3A = system: MYO3A
MYO3B = system: MYO3B
NDR1 = system: T6, NDR1
T6 construct: gene STK38

NDR2 = system: NDR2
NEK10 = system: NEK10
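Note: KINOMEscan kinase panel screen.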

| Structure (SMILES) | %Inh (MLK1) [%] | %Inh (MLK2) [%] | %Inh (MLK3) [%] | %Inh (MRCKA) [%] | %Inh (MRCKB) [%] | %Inh (MST1R) [%] | %Inh (MST1) [%] | %Inh (MST2) [%] | %Inh (MST3) [%] | %Inh (MST4) [%] | %Inh (MTOR) [%] | %Inh (MUSK) [%] | %Inh (MYLK2) [%] | %Inh (MYLK4) [%] | %Inh (MYLK) [%] | %Inh (MYO3A) [%] | %Inh (MYO3B) [%] | %Inh (NDR1) [%] | %Inh (NDR2) [%] | %Inh (NEK10) [%] |
| --- | --- | --- | --- | --- | --- | --- | --- | --- | --- | --- | --- | --- | --- | --- | --- | --- | --- | --- | --- | --- |
| C=CC(=O)Nc1cc2c(Nc3ccc(F)c(Cl)c3)ncnc2cc1OCCCN1CCOCC1 [GW781483] | 0 | 0 | 3 | 0 | 11 | 10 | 1 | 0 | 33 | 0 | 15 | 0 | 0 | 18 | 0 | 0 | 3 | 4 | 1 | 17 |
| Cl.Oc1cc(-c2nc(-c3ccccc3)[nH]c2-c2ccncc2)ccc1Cl [SB-386023] | 0 | 0 | 3 | 0 | 0 | 22 | 0 | 27 | 0 | 9 | 0 | 0 | 0 | 11 | 0 | 27 | 0 | 10 | 0 | 0 |
| Nc1nc(Nc2ccccc2)cc(-c2ccc3c(N)n[nH]c3c2)n1 [GSK2225749] | 0 | 14 | 0 | 0 | 1 | 0 | 7 | 5 | 5 | 0 | 13 | 4 | 51 | 16 | 0 | 0 | 0 | 0 | 0 | 0 |
| NC(=O)c1cc(-c2ccccc2)cc2c(C3CCNCC3)c[nH]c12 [GSK301362] | 9 | 12 | 0 | 18 | 13 | 40 | 43 | 86 | 0 | 0 | 3 | 21 | 40 | 99 | 15 | 0 | 0 | 0 | 0 | 24 |
| CC(C)Nc1cc(-c2ccc3c(N)n[nH]c3c2)nc(N)n1 [GSK2221681] | 10 | 0 | 9 | 0 | 0 | 13 | 0 | 0 | 0 | 0 | 9 | 0 | 23 | 37 | 18 | 0 | 0 | 10 | 0 | 13 |
| C[C@H]1Oc2cc(cnc2N)-c2c(nn(C)c2C#N)CN(C)C(=O)c2ccc(F)cc21 | 13 | 0 | 23 | 0 | 16 | 0 | 19 | 19 | 4 | 0 | 0 | 11 | 18 | 10 | 10 | 10 | 17 | 31 | 25 | 19 |
| CCN(CC)CCCCNc1ncc2cc(-c3c(Cl)cccc3Cl)c(NC(=O)NC(C)(C)C)nc2n1 | 0 | 40 | 4 | 0 | 0 | 10 | 40 | 31 | 74 | 86 | 39 | 10 | 12 | 43 | 4 | 4 | 23 | 11 | 0 | 29 |
| O=C(NCCNc1ccnc(NCc2ccc(F)cc2)n1)c1cc2ccccc2s1 [GSK1379944] | 5 | 0 | 0 | 10 | 69 | 4 | 0 | 0 | 1 | 0 | 1 | 5 | 0 | 1 | 14 | 0 | 0 | 0 | 0 | 0 |
| Cl.Cl.NC[C@H](CC1CCCCC1)NC(=O)c1cc(Br)c(-c2ccnc3[nH]ccc23)s1 [GSK1581427] | 0 | 0 | 0 | 86 | 99.4 | 11 | 0 | 0 | 0 | 10 | 6 | 3 | 19 | 99.7 | 40 | 0 | 0 | 95.1 | 82 | 0 |
| Cc1cc2cn[nH]c2cc1-c1cccc2c(N)c(C(N)=O)nnc12 | 18 | 0 | 30 | 24 | 0 | 11 | 90.2 | 88 | 11 | 69 | 3 | 0 | 0 | 10 | 71 | 14 | 0 | 85 | 0 | 86 |
| Cl.Cl.NC[C@H](Cc1ccc(C(F)(F)F)cc1)NC(=O)c1cc(Br)c(-c2ccnc3[nH]ccc23)s1 [GSK1487252] | 4 | 0 | 0 | 43 | 97.7 | 44 | 0 | 0 | 13 | 17 | 11 | 0 | 25 | 45 | 55 | 2 | 9 | 93.3 | 41 | 16 |
| Cc1occc1-c1nc(N)c(OC[C@@H](N)Cc2c[nH]c3ccccc23)cc1-c1cc2c(C)n[nH]c2cn1 [GSK1660450] | 29 | 0 | 22 | 78 | 97.6 | 0 | 96.8 | 78 | 91.2 | 94.9 | 15 | 9 | 29 | 9 | 37 | 69 | 28 | 11 | 0 | 6 |
| C[C@@H]1CCN(C(=O)CC#N)C[C@@H]1N(C)c1ncnc2[nH]ccc12 | 0 | 0 | 3 | 0 | 0 | 0 | 3 | 0 | 100 | 0 | 51 | 11 | 6 | 4 | 0 | 8 | 0 | 0 | 12 | 0 |
| CC(C)N1C(=O)Cc2cc(Nc3ncc(C(F)(F)F)c(NCc4cccc(S(C)(=O)=O)c4)n3)ccc21 | 99.7 | 90.2 | 98.8 | 0 | 0 | 0 | 0 | 35 | 23 | 0 | 0 | 15 | 0 | 0 | 10 | 0 | 3 | 35 | 0 | 0 |
| Cc1cc(C(=O)Nc2ccc(Oc3ccc4nc(NC(=O)C5CC5)cn4n3)cc2)nn1-c1ccccc1 | 20 | 43 | 4 | 28 | 0 | 0 | 13 | 0 | 0 | 0 | 9 | 59 | 0 | 5 | 9 | 0 | 21 | 8 | 3 | 0 |
| C[C@@H](Oc1cc(-c2cnn(C3CCNCC3)c2)cnc1N)c1c(Cl)ccc(F)c1Cl | 0 | 0 | 0 | 0 | 10 | – | 56 | 0 | – | 0 | 2 | 75 | 20 | 30 | 21 | 0 | 0 | 19 | 6 | 60 |
| O=C(NCCCN1CCOC1=O)c1cnc(NCc2cc(Cl)ccc2Cl)nc1NC1CCCC1 | 8 | 4 | 23 | 4 | 18 | 26 | 27 | 35 | 14 | 0 | 19 | 11 | 0 | 6 | 14 | 0 | 16 | 31 | 0 | 13 |
| Cc1ccc2c(-c3ccncc3)c(-c3ccc(F)cc3)nn2c1.Cl [GW461484] | 10 | 0 | 0 | 5 | 0 | 38 | 5 | 7 | 2 | 0 | 9 | 0 | 17 | 3 | 13 | 0 | 7 | 29 | 0 | 9 |
| Cl.Cl.Nc1nc(-c2ccc3c(N)n[nH]c3c2)cc(N2CCCC(NC(=O)c3ccccc3)C2)n1 (stereo not shown) [GSK2286775] | 0 | 0 | 0 | 2 | 0 | 35 | 0 | 8 | 12 | 2 | 39 | 0 | 0 | 27 | 11 | 22 | 0 | 20 | 0 | 16 |
| CCn1c(-c2nonc2N)nc2c(C#CC(C)(C)O)nc(OCCN)cc21.Cl.Cl [GSK902056] | 0 | 0 | 0 | 3 | 0 | 43 | 0 | 0 | 0 | 0 | 13 | 20 | 33 | 6 | 4 | 0 | 0 | 31 | 16 | 6 |
| CN(C)CC(O)COc1ccc(Nc2nccc(-c3cnn4nc(N5CCOCC5)ccc34)n2)cc1 (stereo not shown) [GW767488] | 0 | 18 | 18 | 0 | 3 | 16 | 0 | 0 | 0 | 46 | 6 | 0 | 38 | 46 | 48 | 33 | 0 | 49 | 0 | 80 |
| CNC(=O)c1ccccc1Sc1ccc2c(/C=C/c3ccccn3)n[nH]c2c1 | 0 | 17 | 1 | 0 | 100 | 29 | 0 | 50 | 11 | 0 | 52 | 51 | 9 | 6 | 14 | 0 | 0 | 9 | 0 | 18 |
| COc1ccc(C[C@@H](CN)NC(=O)c2cc(Br)c(-c3ccnc4[nH]ccc34)s2)cc1.Cl.Cl [GSK1389063] | 13 | 0 | 0 | 89 | 99.4 | 40 | 0 | 34 | 0 | 54 | 17 | 20 | 52 | 98.5 | 99.6 | 10 | 0 | 96.8 | 78 | 23 |
| CN(C)CCOc1ccc(-c2cc(-c3c[nH]nc3-c3ccccn3)ccn2)cc1 [GW835314] | 14 | 6 | 19 | 0 | 0 | 0 | 25 | 0 | 6 | 24 | 0 | 9 | 0 | 0 | 15 | 0 | 30 | 14 | 0 | 0 |
| CCN(CC)CCOc1ccc(Nc2ncc3cc(-c4c(Cl)cccc4Cl)c(=O)n(C)c3n2)cc1 [SB-601273] | 87 | 71 | 75 | 83 | 76 | 93 | 57 | 58 | 80 | 83 | 43 | 51 | 98.4 | 26 | 29 | 61 | 38 | 32 | 71 | 12 |
| Cc1n[nH]c2ccc(-c3cc(OC[C@@H](N)Cc4ccccc4)cnc3-c3ccoc3)cc12.O=C(O)C(F)(F)F.O=C(O)C(F)(F)F [GSK507358] | 0 | 0 | 0 | 28 | 15 | 33 | 2 | 33 | 17 | 65 | 1 | 6 | 25 | 15 | 14 | 80 | 28 | 14 | 16 | 5 |
| Cc1ccc(-n2nc(C(C)(C)C)cc2NC(=O)Nc2ccc(OCCN3CCOCC3)c3ccccc23)cc1 [GW839464] | 6 | 22 | 1 | 8 | 49 | 0 | 0 | 33 | 11 | 0 | 19 | 0 | 0 | 0 | 3 | 0 | 15 | 5 | 2 | 0 |
